Test systems include NCI-H23 lung; NCI-H226 lung; NCI-H322M lung; HOP-62 NSCLC; NCI-H460 lung; HOP-92 NSCLC; NCI-H522 lung; A549/ATCC NSCLC; 786-0 renal; COLO 205 colon; DU-145 prostate; K-562 leukemia; MALME-3M melanoma; MDA-MB-231 breast; RXF 393 renal; SF-268 CNS; SF-295 CNS; SF-539 CNS; UACC-257 melanoma; M14 melanoma.
Assay in all cases: NCI-60 one-dose screen, 48 h (100 = growth as untreated, 0 = no growth, -100 = all killed)
Settings in all cases: 10 µM unless noted

About 83,000 compounds went through this panel and 20% of them were active in at least one assay; those are over-represented in the sample as a whole.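 Each cell line was grown in a 96-well plate and treated with one concentration of compound for 48 hours. Values below 10 were considered active.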 A number with no mark means an inactive call. The source made the active and inactive calls.

For `Nc1cccc2c1C(=O)c1cccc(NC(=O)c3ccccc3)c1C2=O`, the growth is 29.9% with NCI-H23 lung; 52.2% with NCI-H226 lung; -7.76% (active) with NCI-H322M lung; 38.7% in the test on HOP-62 NSCLC; 7.2% (active) with NCI-H460 lung; 53.2% with HOP-92 NSCLC. The growth was -28.5% (active) in the test with NCI-H522 lung; 28.6% in the test with A549/ATCC NSCLC; 37.5% in the test with 786-0 renal; -11.5% (active) in the test with COLO 205 colon; 6.99% (active) with DU-145 prostate; 13.3% with K-562 leukemia. In addition, the growth with MALME-3M melanoma was -17% (active); with MDA-MB-231 breast it was 38.4%; in the test with RXF 393 renal, -10.7% (active); with SF-268 CNS, 51.5%; in the test on SF-295 CNS, -30.3% (active); in the test on SF-539 CNS it was -2.57% (active). For the same molecule, the growth was 56.2% in the test on UACC-257 melanoma and 14.2% with M14 melanoma.
In the case of `COc1cc(C)cc2oc3oc(=N)c(C(=O)c4ccccc4)cc3c(=O)c12`, the growth was 108% with NCI-H23 lung; 103% in the test with NCI-H226 lung; 98% in the test on NCI-H322M lung; 106% in the test with HOP-62 NSCLC; 105% in the test on NCI-H460 lung; 94.9% with HOP-92 NSCLC. In addition, the growth with NCI-H522 lung was 96.8%; in the test on A549/ATCC NSCLC it was 109%; with 786-0 renal, 106%; in the test with COLO 205 colon, 124%; with DU-145 prostate, 111%; with K-562 leukemia, 97.5%. The growth in the test on MALME-3M melanoma was 91.8%; in the test on MDA-MB-231 breast, 98.2%; in the test with RXF 393 renal, 108%; with SF-268 CNS, 94.4%; in the test on SF-295 CNS it was 106%; with SF-539 CNS, 96.4%. Besides, the growth is 111% with UACC-257 melanoma and 99.7% in the test with M14 melanoma.
Consider `O=C(O)c1cn(C2CC2)c2cc(N3CCN(Cc4c(O)ccc5ccccc45)CC3)c(F)cc2c1=O`, for which the growth with NCI-H23 lung was 21.9%; in the test with NCI-H226 lung, 6.89% (active); with NCI-H322M lung, 22%; with HOP-62 NSCLC, -41.1% (active); in the test with NCI-H460 lung it was 5.64% (active); with HOP-92 NSCLC, -8.22% (active). Also, the growth was 19.7% in the test with NCI-H522 lung; -21.9% (active) in the test on A549/ATCC NSCLC; 29.5% in the test with 786-0 renal; 27.1% with COLO 205 colon; 3.75% (active) in the test with DU-145 prostate; 58.4% in the test on K-562 leukemia. Also, the growth was 10.9% in the test on MALME-3M melanoma; 43.6% in the test with MDA-MB-231 breast; -29.2% (active) in the test with RXF 393 renal; 47.1% in the test on SF-268 CNS; 39.3% with SF-295 CNS; -17.7% (active) in the test on SF-539 CNS. Besides, the figures for the growth in the test with UACC-257 melanoma and with M14 melanoma were 35.1% and 47.6%, respectively.
Consider `O=C(CCNCc1ccccc1)c1ccccc1`, for which the growth is 106% in the test on NCI-H23 lung; 102% in the test on NCI-H226 lung; 110% with NCI-H322M lung; 104% in the test with HOP-62 NSCLC; 110% in the test on NCI-H460 lung; 120% in the test on HOP-92 NSCLC. Moreover, the growth was 101% with NCI-H522 lung; 101% in the test on A549/ATCC NSCLC; 108% in the test on 786-0 renal; 111% in the test with COLO 205 colon; 105% in the test with DU-145 prostate; 108% in the test with K-562 leukemia. Also, the growth in the test on MALME-3M melanoma was 104%; with MDA-MB-231 breast, 121%; with RXF 393 renal, 116%; with SF-268 CNS, 108%; in the test with SF-295 CNS, 90%; in the test on SF-539 CNS, 98.1%. Further, the figures for the growth with UACC-257 melanoma and in the test with M14 melanoma were 102% and 105%, respectively.
Turning to `[2H]C1([2H])CCN(C(=O)C2CC2)c2cc(NS(=O)(=O)c3ccc(-c4cccc(C(N)=O)c4)cc3)ccc21`, the growth was 44% in the test with NCI-H23 lung; 61.1% with NCI-H226 lung; 64.6% in the test with NCI-H322M lung; 29.1% with HOP-62 NSCLC; 17.3% with NCI-H460 lung; 33.3% in the test with HOP-92 NSCLC. Besides, the growth with NCI-H522 lung is 14%; with A549/ATCC NSCLC it was 45.2%; in the test with 786-0 renal, 81.8%; with COLO 205 colon, 37.7%; in the test with DU-145 prostate, 72%; in the test on K-562 leukemia it was 20.7%. For the same molecule, the growth with MALME-3M melanoma was 39.6%; in the test on MDA-MB-231 breast, 42.3%; in the test with RXF 393 renal, 48.4%; in the test with SF-268 CNS it was 51.9%; in the test with SF-295 CNS, 19.8%; with SF-539 CNS, 23.4%. Besides, the figures for the growth with UACC-257 melanoma and in the test with M14 melanoma were 47.7% and 86.4%, respectively.
On to `CCN(CC)CCS(=O)(=O)CCNc1ccnc2cc(Cl)ccc12`, for which the growth with NCI-H23 lung was -18.4% (active); in the test on NCI-H226 lung, 30.1%; in the test on NCI-H322M lung, 56.8%; with HOP-62 NSCLC, 22.5%; in the test on NCI-H460 lung, 2.87% (active); with HOP-92 NSCLC it was 26.4%. Besides, the growth is -50.5% (active) with NCI-H522 lung; 71.9% with A549/ATCC NSCLC; 10.2% in the test on 786-0 renal; -44.5% (active) in the test on COLO 205 colon; -24% (active) in the test on DU-145 prostate; 7.87% (active) with K-562 leukemia. The growth with MALME-3M melanoma was 1.04% (active); in the test on MDA-MB-231 breast it was -2.95% (active); in the test on RXF 393 renal it was -17.2% (active); in the test on SF-268 CNS, 4.55% (active); in the test with SF-295 CNS, 25.9%; with SF-539 CNS it was -2.68% (active). Further, the growth in the test on UACC-257 melanoma is 59%; in the test on M14 melanoma, -10.5% (active).
On to `C[N+](C)(C)c1ncnc2[n-]cnc12`, for which the growth in the test with NCI-H23 lung is 57.8%; in the test with NCI-H226 lung, 90.4%; with NCI-H322M lung, 105%; in the test with HOP-62 NSCLC it was 105%; in the test on NCI-H460 lung, 100%; with HOP-92 NSCLC, 83.2%. Also, the growth was 68.9% with NCI-H522 lung; 100% in the test on A549/ATCC NSCLC; 72.7% in the test with 786-0 renal; 103% in the test with COLO 205 colon; 99% in the test on DU-145 prostate; 101% with K-562 leukemia. Further, the growth in the test with MALME-3M melanoma was 98.3%; in the test with MDA-MB-231 breast, 86.5%; in the test with RXF 393 renal, 97%; in the test on SF-268 CNS, 91%; in the test with SF-295 CNS it was 88.7%; in the test on SF-539 CNS, 89.5%. The growth was -29.9% (active) in the test on UACC-257 melanoma and 89.9% with M14 melanoma.
Turning to `Oc1ccc(N=Nc2nccs2)c(O)c1`, the growth is 81.2% in the test on NCI-H23 lung; 89.6% in the test with NCI-H226 lung; 74.4% in the test on NCI-H322M lung; 79% with HOP-62 NSCLC; 31.2% in the test with NCI-H460 lung; 61.7% in the test on HOP-92 NSCLC. The growth in the test on NCI-H522 lung is 41.5%; with A549/ATCC NSCLC, 52.2%; in the test on 786-0 renal it was 36.8%; in the test on COLO 205 colon it was 24.8%; in the test with DU-145 prostate, 64%; with K-562 leukemia, 44%. In addition, the growth in the test on MALME-3M melanoma is 92.9%; in the test on MDA-MB-231 breast, 54.9%; in the test on RXF 393 renal, 90%; with SF-268 CNS it was 51.5%; in the test on SF-295 CNS, 40.3%; with SF-539 CNS, 86.1%. Also, the growth in the test on UACC-257 melanoma is 99.5%; with M14 melanoma it was 68%.

Values taken from PubChem BioAssay (NCI).
